# Source: PubChem BioAssay (EPA / NIEHS)
# Inconclusive results are not listed. Where a structure was tested more than once in an assay, its records may differ in their call. The source made the active and inactive calls. Rule for the calls: active = hit-call score of the fitted dose curve at least 0.9, where 1 is the maximum; inconclusive = response in the unintended direction; inactive = score below 0.9.
# Assay: ACEA_ER_AUC_viability: ACEA Biosciences xCELLigence Real-Time Cell Analysis on Estrogen Receptor Agonism for Viability (AID 2283782);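 note: continuous compound exposure with impedance area under curve over 80 h; hit means loss of impedance signal meaning reduced cell growth or viability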
# Procedure, shortened: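 T-47D; phenol red-free RPMI1640 + 10% CS-FBS; 8 conc., 1:4 serial, max 100 uM final, ≤0.5% DMSO; n = 2; continuous exposure; impedance monitored to 80 h post-dose; AUC vs DMSO.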
SMILES,AC50,outcome
CC(C)(C)C(O)/C(=C\c1ccc(Cl)cc1Cl)n1cncn1 (stereo not given),81.1 µM (active),
O=[N+]([O-])c1c(Cl)c(Cl)c(Cl)c(Cl)c1Cl,72.3 µM (active),
O=C(O)C(F)(F)C(F)(F)C(F)(F)C(F)(F)C(F)(F)C(F)(F)C(F)(F)F,,inactive
CC(C)OC(=O)Nc1cccc(Cl)c1,79.6 µM (active),
O=C(O)COc1ccc(Cl)cc1Cl,,inactive
C[C@H]1[C@H](c2ccc(Cl)cc2)SC(=O)N1C(=O)NC1CCCCC1,79.9 µM (active),
CCc1ccc(C(=O)NN(C(=O)c2cc(C)cc(C)c2)C(C)(C)C)cc1,,inactive
CNC(=O)Oc1ccccc1OC(C)C,,inactive
N#Cc1c(Cl)c(Cl)c(Cl)c(C#N)c1Cl,1.54 µM (active),
Cc1[nH]c(=O)n(C(C)(C)C)c(=O)c1Cl,,inactive
ClC1C(Cl)C(Cl)C(Cl)C(Cl)C1Cl (stereo not given),60.1 µM (active),inactive
Clc1ccccc1-c1nnc(-c2ccccc2Cl)nn1,,inactive
O=C(O)CCCOc1ccc(Cl)cc1Cl,,inactive
CCC(C)(C)C(=O)OC1=C(c2ccc(Cl)cc2Cl)C(=O)OC12CCCCC2,12.3 µM (active),
CCC(C)(NC(=O)c1cc(Cl)c(C)c(Cl)c1)C(=O)CCl (stereo not given),9.16 µM (active),
CC(C)(C)C(O)C(Oc1ccc(Cl)cc1)n1cncn1 (stereo not given),,inactive
CC[C@H](C)[C@H]1O[C@]2(C=C[C@@H]1C)C[C@@H]1C[C@@H](C/C=C(\C)[C@@H](O[C@H]3C[C@H](OC)[C@@H](O[C@H]4C[C@H](OC)[C@@H](O)[C@H](C)O4)[C@H](C)O3)[C@@H](C)/C=C/C=C3\CO[C@@H]4[C@H](O)C(C)=C[C@@H](C(=O)O1)[C@]34O)O2 (tested in a mixture with another compound),6.89 µM (active),
OCCOc1ccccc1,,inactive
CCN(CC)C(=O)SCc1ccc(Cl)cc1,75.9 µM (active),
